# Source: the supplement of paper PMC10849652
# The full data set covers some 8,800 targets. This sample favours those with a hit. About 0.5% of all pairs of compound and target were hits. A number with no mark means an inactive call.
# How the values were obtained:
# Experiment in all cases: log2 fold change, soluble protein after heating vs DMSO (PISA); higher = thermal stabilisation; K562 lysate, 10 uM; active = over 0.2 and 3.5 SD of the protein, either way, in both replicates (recomputed)
# lapatinib = compound: CS(=O)(=O)CCNCc1ccc(-c2ccc3ncnc(Nc4ccc(OCc5cccc(F)c5)c(Cl)c4)c3c2)o1 [lapatinib]
# Method in brief: (§1)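 K562 pellets were dounce-homogenised in PBS pH 7.4 with 1 mM MgCl2, and the crude extract at 1 mg/mL protein was treated with 10 μM compound for 30 min. Aliquots were heated for 3 min across 48°C-58°C, pooled, and brought to 0.5% NP-40 at 4°C; soluble protein was the supernatant after 21,000xg for 90 min. Soluble protein was quantified by TMTpro 16plex LC-MS/MS with channel sums equalised, and reported as log2 fold change in thermal stability against DMSO controls, with values from duplicates.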
# pictilisib = compound: CS(=O)(=O)N1CCN(Cc2cc3nc(-c4cccc5[nH]ncc45)nc(N4CCOCC4)c3s2)CC1 [pictilisib]
# Method in brief: as §1
# crizotinib = compound: C[C@@H](Oc1cc(-c2cnn(C3CCNCC3)c2)cnc1N)c1c(Cl)ccc(F)c1Cl [crizotinib]
# Method in brief: as §1
# [1] = compound: C[C@H](C1=CC=C(C=C1)C(=O)NC2=C3C=CNC3=NC=C2)N
# Method in brief: as §1
# duvelisib = compound: C[C@H](Nc1ncnc2nc[nH]c12)c1cc2cccc(Cl)c2c(=O)n1-c1ccccc1 [duvelisib]
# Method in brief: as §1
# gandotinib = compound: Cc1cc(Nc2cc(CN3CCOCC3)c3nc(C)c(Cc4ccc(Cl)cc4F)n3n2)n[nH]1 [gandotinib]
# Method in brief: as §1
# tozasertib = compound: Cc1cc(Nc2cc(N3CCN(C)CC3)nc(Sc3ccc(NC(=O)C4CC4)cc3)n2)n[nH]1 [tozasertib]
# Method in brief: as §1
# doramapimod = compound: Cc1ccc(-n2nc(C(C)(C)C)cc2NC(=O)Nc2ccc(OCCN3CCOCC3)c3ccccc23)cc1 [doramapimod]
# Method in brief: as §1
# bafetinib = compound: Cc1ccc(NC(=O)c2ccc(CN3CC[C@H](N(C)C)C3)c(C(F)(F)F)c2)cc1Nc1nccc(-c2cncnc2)n1 [bafetinib]
# Method in brief: as §1
# [2] = compound: Cc1cccc(CC(=O)N2CCc3c2ccc(-c2cn(C)c4ncnc(N)c24)c3F)n1
# Method in brief: as §1
# nilotinib = compound: Cc1cn(-c2cc(NC(=O)c3ccc(C)c(Nc4nccc(-c5cccnc5)n4)c3)cc(C(F)(F)F)c2)cn1 [nilotinib]
# Method in brief: as §1
# [3] = compound: Cc1nc(Nc2n[nH]c3c2CN(C(=O)N[C@H](CN(C)C)c2ccccc2)C3(C)C)c2sccc2n1
# Method in brief: as §1
# dasatinib = compound: Cc1nc(Nc2ncc(C(=O)Nc3c(C)cccc3Cl)s2)cc(N2CCN(CCO)CC2)n1 [dasatinib]
# Method in brief: as §1
# [4] = compound: Cc1ncc(-c2ccnc(Nc3ccc(S(C)(=O)=O)cc3)n2)n1C(C)C
# Method in brief: as §1
# [5] = compound: Cn1cc(-c2ccc3c(c2)CCN3C(=O)Cc2cccc(C(F)(F)F)c2)c2c(N)ncnc21
# Method in brief: as §1
# quisinostat = compound: Cn1cc(CNCC2CCN(c3ncc(C(=O)NO)cn3)CC2)c2ccccc21 [quisinostat]
# Method in brief: as §1
# tipifarnib = compound: Cn1cncc1[C@@](N)(c1ccc(Cl)cc1)c1ccc2c(c1)c(-c1cccc(Cl)c1)cc(=O)n2C [tipifarnib]
# Method in brief: as §1
# [6] = compound: NC(=O)Nc1cc(-c2cccc(F)c2)sc1C(=O)N[C@H]1CCCNC1
# Method in brief: as §1
# [7] = compound: NC(=O)c1cnc(N[C@@H]2CCCC[C@@H]2N)nc1Nc1cccc(-n2nccn2)c1
# Method in brief: as §1
# [8] = compound: NC1(c2ccc(-c3nc4ccn5c(=O)[nH]nc5c4cc3-c3ccccc3)cc2)CCC1
# Method in brief: as §1
# Sequence of UniProt P08236 (P08236 whole entry, looked up): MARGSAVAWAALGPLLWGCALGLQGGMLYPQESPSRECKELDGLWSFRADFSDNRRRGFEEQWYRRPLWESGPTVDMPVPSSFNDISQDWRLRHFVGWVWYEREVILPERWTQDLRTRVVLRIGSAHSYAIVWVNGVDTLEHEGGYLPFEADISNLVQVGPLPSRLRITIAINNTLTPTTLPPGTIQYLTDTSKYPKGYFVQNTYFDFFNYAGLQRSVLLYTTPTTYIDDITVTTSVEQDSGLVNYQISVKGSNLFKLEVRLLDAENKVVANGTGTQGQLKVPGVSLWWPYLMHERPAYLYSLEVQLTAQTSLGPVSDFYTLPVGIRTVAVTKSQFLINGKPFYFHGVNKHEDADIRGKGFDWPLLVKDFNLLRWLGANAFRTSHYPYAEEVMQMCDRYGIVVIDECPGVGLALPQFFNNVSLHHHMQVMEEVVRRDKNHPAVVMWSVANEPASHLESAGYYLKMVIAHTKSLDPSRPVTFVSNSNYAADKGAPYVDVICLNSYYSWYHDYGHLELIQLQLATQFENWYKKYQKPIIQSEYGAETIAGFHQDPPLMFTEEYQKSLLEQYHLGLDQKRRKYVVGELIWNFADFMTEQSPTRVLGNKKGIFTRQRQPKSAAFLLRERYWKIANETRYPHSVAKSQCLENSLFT
# Sequence of UniProt Q969S8 (Q969S8 whole entry, looked up): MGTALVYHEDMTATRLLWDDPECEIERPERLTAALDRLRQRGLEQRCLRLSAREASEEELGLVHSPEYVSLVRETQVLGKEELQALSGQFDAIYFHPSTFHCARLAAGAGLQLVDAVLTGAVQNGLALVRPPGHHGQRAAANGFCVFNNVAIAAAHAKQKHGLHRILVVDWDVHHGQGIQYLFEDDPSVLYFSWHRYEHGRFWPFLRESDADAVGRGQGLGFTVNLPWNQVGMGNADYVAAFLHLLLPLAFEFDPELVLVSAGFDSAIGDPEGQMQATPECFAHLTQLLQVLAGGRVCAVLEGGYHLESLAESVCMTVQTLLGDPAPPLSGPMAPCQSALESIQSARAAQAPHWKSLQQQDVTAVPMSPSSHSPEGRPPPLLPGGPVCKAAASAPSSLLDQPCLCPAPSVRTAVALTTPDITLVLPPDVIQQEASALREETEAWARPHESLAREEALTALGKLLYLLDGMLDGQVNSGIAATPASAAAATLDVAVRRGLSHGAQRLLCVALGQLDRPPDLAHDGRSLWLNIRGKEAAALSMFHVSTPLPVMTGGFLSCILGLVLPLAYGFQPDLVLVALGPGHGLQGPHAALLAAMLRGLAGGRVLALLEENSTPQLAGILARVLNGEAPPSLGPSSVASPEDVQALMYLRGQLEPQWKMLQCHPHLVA
# Sequence of UniProt Q6DN03 (Q6DN03 whole entry, looked up): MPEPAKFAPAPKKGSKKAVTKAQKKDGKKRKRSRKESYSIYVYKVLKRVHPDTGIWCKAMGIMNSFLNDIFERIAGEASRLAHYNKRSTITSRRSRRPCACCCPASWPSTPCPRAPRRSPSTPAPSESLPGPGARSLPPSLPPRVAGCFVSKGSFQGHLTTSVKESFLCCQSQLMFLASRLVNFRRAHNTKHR
# Sequence of UniProt P52272 (P52272 whole entry, looked up): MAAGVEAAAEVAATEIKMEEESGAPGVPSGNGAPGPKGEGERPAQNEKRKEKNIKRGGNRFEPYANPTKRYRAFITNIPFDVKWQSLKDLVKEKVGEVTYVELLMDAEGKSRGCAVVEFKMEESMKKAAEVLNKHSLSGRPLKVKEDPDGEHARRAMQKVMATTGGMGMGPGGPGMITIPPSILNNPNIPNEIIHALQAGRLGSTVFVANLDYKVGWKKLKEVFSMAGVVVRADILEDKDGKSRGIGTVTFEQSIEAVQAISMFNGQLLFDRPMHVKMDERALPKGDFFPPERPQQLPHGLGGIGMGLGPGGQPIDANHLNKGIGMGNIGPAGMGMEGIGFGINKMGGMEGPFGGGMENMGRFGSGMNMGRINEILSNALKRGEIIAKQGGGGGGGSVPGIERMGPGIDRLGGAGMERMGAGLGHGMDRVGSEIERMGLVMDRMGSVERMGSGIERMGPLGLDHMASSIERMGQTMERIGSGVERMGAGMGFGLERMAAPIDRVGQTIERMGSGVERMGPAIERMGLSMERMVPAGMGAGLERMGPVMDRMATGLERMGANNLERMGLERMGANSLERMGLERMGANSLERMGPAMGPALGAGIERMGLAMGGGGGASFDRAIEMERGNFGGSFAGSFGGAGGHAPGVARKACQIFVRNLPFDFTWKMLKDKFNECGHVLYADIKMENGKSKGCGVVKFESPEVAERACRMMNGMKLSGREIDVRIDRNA
# Sequence of UniProt P50747 (P50747 whole entry, looked up): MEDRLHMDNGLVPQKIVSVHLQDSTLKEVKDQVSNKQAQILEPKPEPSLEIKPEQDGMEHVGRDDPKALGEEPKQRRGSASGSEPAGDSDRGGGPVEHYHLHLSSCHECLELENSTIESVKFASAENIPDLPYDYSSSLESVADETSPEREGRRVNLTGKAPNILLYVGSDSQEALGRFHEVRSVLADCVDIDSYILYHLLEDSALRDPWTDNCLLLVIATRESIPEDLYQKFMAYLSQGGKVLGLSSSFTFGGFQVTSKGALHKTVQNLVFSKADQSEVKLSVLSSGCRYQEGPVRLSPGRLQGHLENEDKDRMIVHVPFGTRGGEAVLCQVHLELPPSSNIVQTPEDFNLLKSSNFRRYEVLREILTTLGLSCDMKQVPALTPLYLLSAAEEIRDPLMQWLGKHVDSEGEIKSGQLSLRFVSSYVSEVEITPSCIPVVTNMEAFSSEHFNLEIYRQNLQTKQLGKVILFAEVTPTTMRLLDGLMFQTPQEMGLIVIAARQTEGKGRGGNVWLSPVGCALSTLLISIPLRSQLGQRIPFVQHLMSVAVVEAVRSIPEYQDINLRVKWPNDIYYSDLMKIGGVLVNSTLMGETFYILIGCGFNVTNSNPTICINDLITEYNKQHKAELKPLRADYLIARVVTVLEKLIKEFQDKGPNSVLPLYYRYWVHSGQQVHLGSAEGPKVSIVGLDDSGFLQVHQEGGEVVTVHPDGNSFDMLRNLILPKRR
# Sequence of UniProt P32780 (P32780 whole entry, looked up): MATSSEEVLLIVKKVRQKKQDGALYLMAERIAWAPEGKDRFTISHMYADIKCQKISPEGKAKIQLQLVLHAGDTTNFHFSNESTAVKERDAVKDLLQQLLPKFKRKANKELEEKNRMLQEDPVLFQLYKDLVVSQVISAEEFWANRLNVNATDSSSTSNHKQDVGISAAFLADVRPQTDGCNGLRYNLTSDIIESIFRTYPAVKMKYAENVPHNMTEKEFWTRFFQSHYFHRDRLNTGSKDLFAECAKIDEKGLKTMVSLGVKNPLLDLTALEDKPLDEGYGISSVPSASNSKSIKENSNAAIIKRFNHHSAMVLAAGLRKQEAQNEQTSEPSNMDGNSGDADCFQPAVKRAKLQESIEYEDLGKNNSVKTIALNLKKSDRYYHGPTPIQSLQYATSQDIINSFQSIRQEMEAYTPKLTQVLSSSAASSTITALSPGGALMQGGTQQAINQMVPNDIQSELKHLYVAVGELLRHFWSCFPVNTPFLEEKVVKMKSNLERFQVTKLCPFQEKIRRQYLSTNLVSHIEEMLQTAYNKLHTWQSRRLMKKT
# Sequence of UniProt Q75QN2 (Q75QN2 whole entry, looked up): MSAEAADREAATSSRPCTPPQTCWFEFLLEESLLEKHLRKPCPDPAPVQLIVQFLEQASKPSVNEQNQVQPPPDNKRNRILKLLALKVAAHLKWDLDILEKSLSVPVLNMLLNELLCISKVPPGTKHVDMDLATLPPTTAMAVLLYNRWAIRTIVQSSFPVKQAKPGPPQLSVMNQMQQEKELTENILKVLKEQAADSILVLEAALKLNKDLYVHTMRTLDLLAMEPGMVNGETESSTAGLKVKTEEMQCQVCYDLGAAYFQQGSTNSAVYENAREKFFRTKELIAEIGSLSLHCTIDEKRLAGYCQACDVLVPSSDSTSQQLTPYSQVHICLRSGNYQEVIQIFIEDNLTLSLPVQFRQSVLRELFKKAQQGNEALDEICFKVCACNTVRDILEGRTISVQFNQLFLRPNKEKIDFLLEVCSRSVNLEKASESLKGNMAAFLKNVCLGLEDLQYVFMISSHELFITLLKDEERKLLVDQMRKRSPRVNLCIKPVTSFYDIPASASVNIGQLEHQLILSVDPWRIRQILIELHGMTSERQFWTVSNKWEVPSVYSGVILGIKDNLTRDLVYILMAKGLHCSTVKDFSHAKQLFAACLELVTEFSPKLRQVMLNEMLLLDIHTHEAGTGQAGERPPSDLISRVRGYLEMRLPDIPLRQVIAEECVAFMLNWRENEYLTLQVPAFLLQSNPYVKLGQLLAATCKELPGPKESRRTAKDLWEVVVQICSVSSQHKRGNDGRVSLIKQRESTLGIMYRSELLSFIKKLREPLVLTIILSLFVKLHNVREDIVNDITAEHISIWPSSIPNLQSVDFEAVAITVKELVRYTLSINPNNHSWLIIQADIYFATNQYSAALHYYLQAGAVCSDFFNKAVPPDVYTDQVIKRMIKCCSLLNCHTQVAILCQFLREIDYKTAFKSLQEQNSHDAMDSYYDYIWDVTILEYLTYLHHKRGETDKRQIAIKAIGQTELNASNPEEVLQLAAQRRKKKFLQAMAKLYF
# Sequence of UniProt Q9H6D7 (Q9H6D7 whole entry, looked up): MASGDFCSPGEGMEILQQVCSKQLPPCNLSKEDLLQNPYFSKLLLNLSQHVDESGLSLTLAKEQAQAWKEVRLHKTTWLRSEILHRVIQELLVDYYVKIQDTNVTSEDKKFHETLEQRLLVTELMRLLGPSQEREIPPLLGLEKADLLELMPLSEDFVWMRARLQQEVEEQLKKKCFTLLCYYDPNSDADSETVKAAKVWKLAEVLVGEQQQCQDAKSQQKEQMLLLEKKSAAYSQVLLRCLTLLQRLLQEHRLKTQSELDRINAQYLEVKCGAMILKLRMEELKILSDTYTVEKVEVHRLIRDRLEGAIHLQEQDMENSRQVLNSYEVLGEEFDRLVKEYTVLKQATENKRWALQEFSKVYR
Target,log2 fold change (lapatinib),log2 fold change (pictilisib),log2 fold change (crizotinib),log2 fold change [1],log2 fold change (duvelisib),log2 fold change (gandotinib),log2 fold change (tozasertib),log2 fold change (doramapimod),log2 fold change (bafetinib),log2 fold change [2],log2 fold change (nilotinib),log2 fold change [3],log2 fold change (dasatinib),log2 fold change [4],log2 fold change [5],log2 fold change (quisinostat),log2 fold change (tipifarnib),log2 fold change [6],log2 fold change [7],log2 fold change [8]
HLCS (UniProt P50747),-0.026,-0.022,-0.009,0.199,0.016,-0.002,0.006,0.026,-0.045,-0.007,-0.005,-0.005,0.012,-0.003,0.068,-0.022,-0.006,-0.011,0.024,0.02
GRK6 isoform 2 (UniProt P43250),-0.122,-0.088,0.084,-0.066,-0.04,0.058,-0.063,0.046,0.065,0.028,-0.024,0.094,0.023,0.005,-0.014,-0.043,0,0.012,0.028,-0.097
HIST2H2BC (UniProt Q6DN03),-0.024,0.02,-0.024,0.183,-0.083,-0.054,0.019,0.007,0.018,-0.019,0.003,-0.021,0.051,-0.01,-0.079,-0.014,0.037,0.016,-0.01,0.058
INTS3 (UniProt Q68E01),-0.05,-0.005,-0.016,0.02,-0.005,-0.104,0.018,0.106,-0.07,-0.052,-0.007,0.007,-0.05,-0.045,0.005,-0.038,0.09,0.028,-0.002,-0.028
GTF2H1 (UniProt P32780),-0.03,-0.017,-0.028,0.032,0.023,0.035,-0.019,-0.001,-0.03,-0.021,0.009,0.013,-0.012,-0.04,0.043,-0.064,0.084,0.06,0.037,-0.036
HEATR6 (UniProt Q6AI08),-0.014,-0.033,-0.112,-0.037,0.084,0.003,-0.003,-0.011,0.054,0.045,-0.085,0.022,-0.019,0.022,0,-0.008,-0.06,0.055,0.041,0.026
HAUS4 (UniProt Q9H6D7),0.021,-0.02,-0.083,-0.063,-0.031,-0.009,0.042,0.043,0.003,0.099,0.03,-0.05,-0.052,0.016,0.052,-0.065,-0.021,0.053,0.014,-0.012
INPPL1 (UniProt O15357),0.023,0.006,-0.047,-0.05,-0.004,-0.065,0.029,0.01,-0.05,0.03,-0.007,-0.001,-0.031,-0.02,0.035,0,-0.026,0.032,0.028,0.003
H2AFY (UniProt O75367),-0.021,0.036,0.051,-0.135,0.01,0.084,-0.108,-0.138,-0.011,0.049,0.013,0.003,-0.087,-0.003,0.005,-0.099,0.005,0.058,0.001,-0.034
GUSB (UniProt P08236),-0.097,-0.012,-0.044,-0.547 (active),0.017,0.228,0.02,0.037,-0.057,0.27,0.028,-0.067,0.007,-0.026,-0.002,-0.109,-0.066,-0.041,0.001,-0.01
HDAC10 (UniProt Q969S8),-0.101,-0.019,-0.015,-0.042,-0.014,0.029,0.068,-0.046,0.035,0.061,-0.009,0.023,-0.104,0.032,0.144,0.245,-0.123,0.092,0.111,-0.001
INTS8 (UniProt Q75QN2),0.028,0.104,-0.046,0.015,-0.051,-0.163,0.04,0.021,-0.142,0.036,0.035,0.044,-0.072,0.049,0.021,0.003,-0.009,0.067,-0.035,-0.029
GNB4 (UniProt Q9HAV0),0.031,-0.031,0.106,-0.058,0.015,0.094,-0.028,0.171,-0.033,0.074,-0.083,0.055,0.048,0.127,-0.097,0.042,0.048,-0.172,0.028,0.007
HNRNPM (UniProt P52272),-0.001,0.063,0.025,-0.011,-0.022,0.02,-0.019,-0.113,-0.029,0.053,0.022,-0.043,-0.109,-0.05,0.01,0.055,-0.112,0.054,-0.002,0.053
ITPKA (UniProt P23677),-0.043,-0.055,-0.012,-0.012,-0.038,-0.012,0.051,0.016,-0.043,0.051,-0.005,0.045,-0.064,-0.001,-0.002,-0.026,-0.001,0.044,0.021,-0.027
ICAM2 (UniProt P13598),-0.008,-0.08,-0.002,0.293 (active),-0.035,-0.04,-0.01,-0.014,0.013,-0.075,0.081,-0.077,0.013,0.012,-0.035,0.007,-0.016,-0.018,-0.004,0.018
